# The supplement of paper PMC6555819
# Experiments:
# Experiment in all cases: PBM binding z-score (relative to random genomic background probes); higher = stronger binding; sequences stand for … in GC…GCGATTGACAGCGTAGAATGAAGG
# [1] = test system: RARb homodimer (NR concentration 270 nM)
# In short: (§1)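 Custom Agilent 4×180K protein-binding microarrays carried double-stranded probes, each with a 34-nt variable region. These regions held direct-repeat seeds, single-nucleotide variants, half-site ablations and random human genomic background sequences. Ligand-free nuclear receptor dimers were incubated on the arrays for 1 h, antibodies against each partner (one per run) detected binding, and scanned fluorescence was regression-normalized. Binding z-scores take the random background probes as reference.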
# [2] = test system: RARg:RXRa (NR concentration 270 nM, RXRa partner concentration 90 nM)
# In short: as §1
# [3] = test system: RARg homodimer (NR concentration 270 nM)
# In short: as §1
# [4] = test system: RXRa DBDmut IVT, anti-RXR (DBD mutation: RXRa K156A/R161A, NR concentration 90 nM)
# In short: as §1
# [5] = test system: RXRa homodimer (NR concentration 180 nM)
# In short: as §1
# [6] = test system: THRa:RXRa (NR concentration 90 nM, RXRa partner concentration 90 nM)
# In short: as §1
# [7] = test system: THRa homodimer (NR concentration 90 nM)
# In short: as §1
# [8] = test system: VDR homodimer (NR concentration 270 nM)
# In short: as §1
Sequence,PBM binding z-score [1],PBM binding z-score [2],PBM binding z-score [3],PBM binding z-score [4],PBM binding z-score [5],PBM binding z-score [6],PBM binding z-score [7],PBM binding z-score [8]
CGTCCAAGGTCAGAGAGGTCAGTGACTGCCGAGT,5.15,6.31,6.93,3.54,5.25,4.26,2.58,5.42
CCTACTGGGCCAAGGTCATTGACCAGTCAAAGCA,3.43,3.87,3.66,0.966,4.1,3.67,2.29,2.59
CGAGCTAGGTCAAAGGACAGTGAAAGGCGACGTA,2.82,4.31,4.87,1.29,2.99,2.3,0.253,0.416
ATTTGTAGGTTATCGGGTCATTCAGTTTGCGCAT,3.53,3.69,3.01,1.95,3.61,3.6,3.62,4.42
CGTCCAAGGTCAGCAGGTCACTGAAAGCGACGTG,5.25,7.24,7.65,2.86,6.51,4.32,2.37,1.88
CTAACTAGGTCAAAGGACAGTGAAAGGCGACGTA,3.08,4.05,4.84,1.68,2.97,2.58,0.419,0.409
CCTACAGGGCCAAGGTCATTGATCAGTCAAAGCA,3.47,3.94,3.71,1.5,3.32,3.46,1.93,2.91
ATATGTAGGTTAGGGCCATTCAGAAAGTAGGGAA,1.13,0.818,0.94,0.769,0.668,1.47,0.811,0.685
CGAACTAGGTCAGAGGACAGTGAAAGGCGACGTA,2.41,2.82,3.91,0.547,1.54,1.76,0.433,-7.91e-05
TCTAGTTGGTCAAAGGTCAAACACTCGAAATGCG,5.02,7.43,6.41,2.11,8.23,4.04,1.45,3.12
CCTACTGGGCCACGAAAGGGCATTGATTCAGTGA,1.74,0.854,1.12,-0.586,0.314,1.07,-0.645,-0.334
CCTACTGGGCCATTAAGAGGTCATTGATCATATG,3.96,3.93,2.81,1.02,3.74,3.23,1.49,2.79
TAGCCTAGGTCAGATCGGGCGAGTATACGCTATA,2.27,2.7,3.68,-0.51,1.44,3.15,-0.0987,-0.405
ATATGTAAGTTAGGGTCATTCAGAAAGTAGGGAA,3.04,4,3.02,2.47,5.33,4.05,2.85,3.96
CCTTACGGGTCACTCTAGGTTATAGCATCGGAGT,3.22,4.35,4.38,2,4.27,4.93,0.527,1.39
CCTCCAAGGTCATAGGAGGTCAGTGAAGACAGAT,5.33,6.72,7.01,3.01,6.79,5.36,3.1,4.12
TCGAGTAGGTTACGGGTGCATTCAGGGATGAAGA,0.631,0.869,0.463,0.951,1.29,2.22,-0.191,2.69

Sequence,PBM binding z-score [1],PBM binding z-score [2],PBM binding z-score [3],PBM binding z-score [4],PBM binding z-score [5],PBM binding z-score [6],PBM binding z-score [7],PBM binding z-score [8]
CACACTAGGTCAAGAGGTCAAAGTCCGCTTCCCG,5.71,8.04,7.49,3.09,8.05,4.5,3.03,4.78
CGAACTAGGTCATAGGACAGTGAAAGGCGACGTA,2.66,3.62,3.88,1.21,3.11,2.64,0.357,0.417
ATTTGTAGGTTAGGGTCATTCAGAAAGTAGGGAA,3.88,4.4,3.72,2.82,5.6,4.17,3.71,4.56
CAAACTAGGTCACGAGGTCAAAGTCCGCTTCCCG,5.59,7.56,6.9,3.1,7.59,4.76,4.67,4.9
CCGAGTAGGTTACGAGGGGGCATTTAGTGCGAAT,2.18,3.09,2.33,1.31,2.16,3.92,0.585,2.81
TTACCAAGGTGAAAGGTCGTTGAGGCACGCCTTG,2.61,4.52,2.03,0.589,6.39,3.49,0.818,1.32
CGTCAAAGTTCAACTAATGTAACGTAAAGCACGC,3.96,5.66,6.9,4.76,4.75,3.31,0.305,4.13
CGAACTAGGTCATCAGGACAGTGAAGAGGTTGGA,3.22,4.14,4.73,1.67,2.99,3.38,1.97,0.876
ACTTGGAGGACAAAGGTCAGAGCTACGCCAGTGA,4.32,6.26,5.66,1.71,5.24,3.55,0.496,1.62
CAAACTAGGTCAAAGGTCAAAGACGAGCCAACCA,5.19,9.13,7.66,2.8,10.6,4.79,1.57,3.33
GCATACGGGTCAAAGGTTATAGCATGAATAGAAT,3.26,6.95,4.87,2.46,9.53,3.81,-0.445,1.56
CGCACTAGGTCACCAGGACAGTGAAGAGGTTGGA,3.34,4.53,5.06,1.09,3.23,3.34,2.35,1.14
CAATCTAGGTCACGAAAGGTCAAAGTCGAATGAC,5.85,8.09,8.64,2.58,8.63,5.02,3.08,3.66
CTATGTAGATTAAGGGGGTCATTCAGTTTGAAAG,3.68,4.14,2.94,2.82,5.19,3.74,2.37,5.58
CCTAGTGGGTCAGGAGGTCACACACCGGATATGA,4.61,6.26,5.86,-0.339,6.15,3.73,2.04,2.09
TCGAGTAGGTTACGGGGGCATTCAGGGATGAAGA,2.45,3.55,2.61,1.79,2.77,3.81,1.25,2.57
CGAACTAGGTCACCGGGACAGTGAAGAGGTTGGA,3.62,4.73,5.23,1.41,3.62,3.75,1.79,0.333
